Counter-ions that a name gives are not always drawn.
Key:
[1] = tested on: Staphylococcus aureus MW2 delta-mecA (mecA-); experiment: normalized GFP fluorescence (growth of mecA- strain) (fraction of control range); higher = more growth of mecA- strain; details: compound concentration: 150 uM; cefoxitin: subinhibitory; fluorescent label: GFP
Method in brief: (§1)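 Fluorescence from DsRed (540/590) and GFP (485/520) was recorded after 20 h of static growth at 37 °C and 90% humidity. The wells held a 1:1 mix of pre-induced S. aureus MW2 cells, gene-bearing with DsRed and gene-deleted with GFP, in LB with a daily-set subinhibitory antibiotic dose, dispensed at 5 µL/well onto 150 μM compound (1.5% DMSO) in 1536-well plates, single replicate. Each channel was scaled per plate between single-strain control medians, excluding plates with high untreated ratios and rows with DsRed/GFP >10.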

[2] = tested on: Staphylococcus aureus MW2 (mecA+); experiment: normalized DsRed fluorescence (growth of mecA+ strain) (fraction of control range); higher = more growth of mecA+ strain; details: compound concentration: 150 uM; cefoxitin: subinhibitory; fluorescent label: DsRed
Method in brief: as §1

SMILES	normalized GFP fluorescence [1]	normalized DsRed fluorescence [2]
CN(C)C(=O)Oc1ccc[n+](C)c1	0.22	0.58
CC(=O)O[C@H]1C[C@@H]2CC[C@@H]3[C@H](CC[C@@]4(C)[C@H]3C[C@H]([N+]3(C)CCCCC3)[C@@H]4OC(C)=O)[C@@]2(C)C[C@@H]1[N+]1(C)CCCCC1 [Pancuronium (Pavulon)]	0.324	0.578
C[N+]1(C)[C@@H]2CC[C@H]1C[C@@H](OC(=O)C(CO)c1ccccc1)C2 (stereo not given in full)	0.479	0.574
CC(O)CN1CCN(CC(=O)[O-])CCN(CC(=O)[O-])CCN(CC(=O)[O-])CC1.[Gd+3] (stereo not given)	0.58	0.515
CC(C)CC(N(C)C)C1(c2ccc(Cl)cc2)CCC1 (stereo not given)	0.0915	–
Cn1c(CCCC(=O)O)nc2cc(N(CCCl)CCCl)ccc21 [Bendamustine HCL]	0.659	0.83
N[C@@H](Cc1ccc(N(CCCl)CCCl)cc1)C(=O)O	0.309	0.612
Cl[C@H]1[C@H](Cl)[C@@H](Cl)[C@@H](Cl)[C@H](Cl)[C@H]1Cl	0.612	0.538
C[N+]1(C)CCCC(OC(=O)C(O)(c2ccccc2)c2ccccc2)C1 (stereo not given)	0.765	0.852
C[C@]12CC[C@H]3[C@@H](CC[C@@]45O[C@@H]4C(O)=C(C#N)C[C@]35C)[C@@H]1CC[C@@H]2O	0.134	1.06
CN(C)C(=O)Oc1cccc([N+](C)(C)C)c1	0.41	1.1
CC(C)c1cccc(C(C)C)c1O	0.257	0.882
CNC(=O)Oc1ccc2c(c1)[C@]1(C)CCN(C)[C@@H]1N2C	0.574	0.687
CC(C)N(CCNC(=O)CN1CCCC1=O)C(C)C [Pramiracetam]	0.568	0.402
COc1cc2c(c(OC)c1OC)-c1ccc(OC)c(=O)cc1[C@@H](NC(C)=O)CC2	0.0184	0.897
C[C@H]1CNCCc2ccc(Cl)cc21 [Lorcaserin HCl]	0.467	0.636
COc1ccc(OC)c(C(O)C(C)N)c1 (stereo not given)	0.864	0.526

SMILES	normalized GFP fluorescence [1]	normalized DsRed fluorescence [2]
C#C[C@]1(O)CC[C@H]2[C@@H]3CCC4=CC(=O)CC[C@]4(C)[C@H]3CC[C@@]21C	0.473	0.916
C[C@]12CCC(=O)C(O)=C1CC[C@@H]1[C@@H]2CC[C@]2(C)C(=O)CC[C@@H]12 [Formestane]	0.477	0.7
N.N.[Cl][Pt][Cl]	0.807	0.697
CC(NC(C)(C)C)C(=O)c1cccc(Cl)c1 (stereo not given)	0.332	0.882
O=c1n(Cl)c(=O)n(Cl)c(=O)n1Cl	0.337	0.35
CCN(C)C(=O)Oc1cccc([C@H](C)N(C)C)c1	0.23	0.742
COc1ccc(C(CN(C)C)C2(O)CCCCC2)cc1 (stereo not given)	0.6	0.623
N[C@@H]1C[C@H]1c1ccccc1.N[C@H]1C[C@@H]1c1ccccc1	0.546	0.701
C=C1C[C@@H]2[C@H](CC[C@]3(C)C(=O)CC[C@@H]23)[C@@]2(C)C=CC(=O)C=C12 [Exemestane]	0.367	0.545
CN1CCN(C(=O)O[C@H]2c3nccnc3C(=O)N2c2ccc(Cl)cn2)CC1	0.334	0.793
CC(=O)OC1CN2CCC1CC2 (stereo not given)	0.565	0.665
CNC(C)[C@H](O)c1ccccc1 (stereo not given in full)	0.353	0.809
CCCN1C[C@H](CSC)C[C@@H]2c3cccc4[nH]cc(c34)C[C@H]21 [Pergolide mesylate]	0.105	1.03
CNCC(O)c1ccc(O)cc1 (stereo not given) [Synephrine (Oxedrine)]	0.516	0.777
O=C(O[C@H]1C[C@H]2CC[C@@H](C1)[N+]21CCCC1)C(O)(c1ccccc1)c1ccccc1 [Trospium chloride (Sanctura)]	0.723	0.453
CN1[C@@H]2CC[C@H]1C[C@@H](OC(=O)[C@H](CO)c1ccccc1)C2	0.693	0.664

— the supplement of paper PMC7695840
